Active and inactive are the calls of the source. Unless noted, how the calls were made is not given here.
Columns and labels:
[1] = HepG2 liver cancer cell viability effects, profiling panel, resazurin fluorescence, 24 h, PK04 Diversity Set (AID 1172); conditions: higher = more signal
[2] = basal S. cerevisiae growth modulation, no modifier, primary screen, OD600, strain BY4716, 24 h, basal condition (AID 1173); conditions: OD600, 24 h, higher = more signal, called active from +8 up or from −8 down
[3] = MM1S myeloma cell viability, profiling panel, resazurin fluorescence, basal, 24 h, PK04 Diversity Set (AID 1174); conditions: higher = more signal, called active from +8 up or from −8 down;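 further: MM1S multiple myeloma cell line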
[4] = target: Dihydroorotate dehydrogenase (quinone), mitochondrial (Plasmodium falciparum (isolate 3D7)) (UniProt Q08210); experiment: PfDHODH enzyme inhibitors, primary screen, biochemical, C-terminal His tag, absorbance 600 nm (AID 1175); conditions: DCIP absorbance 600 nm, higher = more signal, called active from +8 up or from −8 down;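 further: recombinant parasite enzyme with a five histidine tag at its C terminus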
Chain of Dihydroorotate dehydrogenase (quinone), mitochondrial (Plasmodium falciparum (isolate 3D7)) (Q08210 whole entry, looked up): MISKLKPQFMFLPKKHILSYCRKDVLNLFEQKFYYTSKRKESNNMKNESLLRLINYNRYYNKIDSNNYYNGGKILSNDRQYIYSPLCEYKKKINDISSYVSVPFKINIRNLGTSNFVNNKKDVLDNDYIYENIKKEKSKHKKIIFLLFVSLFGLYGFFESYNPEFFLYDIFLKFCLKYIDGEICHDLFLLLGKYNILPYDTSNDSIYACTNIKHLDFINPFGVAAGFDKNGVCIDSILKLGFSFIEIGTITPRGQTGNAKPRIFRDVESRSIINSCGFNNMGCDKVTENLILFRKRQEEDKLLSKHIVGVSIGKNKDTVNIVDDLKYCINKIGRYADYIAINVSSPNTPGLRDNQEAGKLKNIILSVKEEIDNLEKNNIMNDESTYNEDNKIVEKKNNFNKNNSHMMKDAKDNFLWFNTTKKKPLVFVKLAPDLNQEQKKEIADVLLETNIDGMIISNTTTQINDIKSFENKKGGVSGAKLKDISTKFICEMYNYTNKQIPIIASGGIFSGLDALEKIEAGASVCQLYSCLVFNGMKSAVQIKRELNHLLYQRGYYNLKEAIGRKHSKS

[5] = P. aeruginosa biofilm formation inhibitors, primary screen, strain PAO1, LB-PBS medium, absorbance 600 nm (AID 1176); conditions: P. aeruginosa PAO1 growth/biofilm, A600, 12 h; higher = more signal
[6] = S. cerevisiae RM11-1a growth modifiers, primary screen, strain RM11-1a, OD600, basal, 24 h (AID 1177); conditions: OD600, 24 h, higher = more signal, called active from +8 up or from −8 down;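 further: cultures grown under basal conditions with no added stressor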
[7] = E. coli acrAB mutant growth effects, primary screen, E. coli filamentation inducers, strain DRC39, OD650, 24 h (AID 1178); conditions: higher = more signal, called active from +8 up or from −8 down;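 further: growth measured as culture turbidity by optical density at 650 nm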
[8] = E. coli acrAB mutant growth effects, primary screen, E. coli filamentation inducers, strain DRC39, OD650, 48 h (AID 1179);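 further: screen aims at cell division blockers that make cells filament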; conditions: E. coli DRC39 delta-acrAB growth, higher = more signal, called active from +8 up or from −8 down
[9] = RPMI8226 myeloma cell viability, profiling panel, resazurin fluorescence, basal, 24 h, PK04 Diversity Set (AID 1180); conditions: higher = more signal;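 further: RPMI8826 multiple myeloma cell line at 5000 cells per well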
[10] = target: E3 ubiquitin-protein ligase XIAP (Homo sapiens) (UniProt P98170); experiment: XIAP binders, primary screen, biophysical, small-molecule microarray, fluorescence 635 nm (AID 1181); conditions: small-molecule microarray binding, higher = more signal;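 further: score merges 667 nm emission and signal to noise over triplicate slides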
Chain of E3 ubiquitin-protein ligase XIAP (Homo sapiens) (P98170 whole entry, looked up): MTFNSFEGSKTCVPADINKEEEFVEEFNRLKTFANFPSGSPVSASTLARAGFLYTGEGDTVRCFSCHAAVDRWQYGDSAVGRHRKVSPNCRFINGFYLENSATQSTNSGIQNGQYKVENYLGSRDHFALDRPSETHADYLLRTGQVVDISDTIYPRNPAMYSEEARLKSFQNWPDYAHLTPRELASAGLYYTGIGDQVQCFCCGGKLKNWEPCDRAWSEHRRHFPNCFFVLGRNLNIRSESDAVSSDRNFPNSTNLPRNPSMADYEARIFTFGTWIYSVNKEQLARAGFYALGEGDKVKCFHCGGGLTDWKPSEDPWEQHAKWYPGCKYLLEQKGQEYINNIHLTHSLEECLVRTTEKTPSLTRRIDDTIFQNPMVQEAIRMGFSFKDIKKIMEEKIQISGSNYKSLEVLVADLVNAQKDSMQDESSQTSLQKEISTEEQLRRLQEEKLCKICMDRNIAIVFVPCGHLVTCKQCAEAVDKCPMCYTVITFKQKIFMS

[11] = test system: XIP peptide (Xip251-270) binding; experiment: small-molecule binders of XIP peptide, primary screen, biochemical, small-molecule microarray, fluorescence 635/667 nm, 0.1 µg/mL protein (AID 1182); conditions: fluorescent protein binding, 635 nm, higher = more signal, called active from +8 up or from −8 down
XIP peptide (Xip251-270) = experiment: small-molecule binders of XIP peptide, primary screen, biochemical, small-molecule microarray, fluorescence 635/667 nm, 0.5 µg/mL protein (AID 1183); conditions: small-molecule microarray binding, fluorescence 635 nm; higher = more signal
[12] = Plasmodium falciparum growth inhibition, primary screen, strain 3D7, DAPI fluorescence, 100 nL (AID 1184);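 further: parasites grown inside human red blood cells in medium with human serum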; conditions: P. falciparum 3D7 growth, 3 d, higher = more signal
[13] = target: Homeobox protein Hox-A13 (Mus musculus) (UniProt Q62424); experiment: inhibitors of HoxA13-DNA binding, primary screen, biochemical, fluorescence polarization, labeled oligonucleotide (AID 1185); conditions: 15 min, higher = more signal, called active from +8 up or from −8 down
Chain of Homeobox protein Hox-A13 (Mus musculus) (Q62424 whole entry, looked up): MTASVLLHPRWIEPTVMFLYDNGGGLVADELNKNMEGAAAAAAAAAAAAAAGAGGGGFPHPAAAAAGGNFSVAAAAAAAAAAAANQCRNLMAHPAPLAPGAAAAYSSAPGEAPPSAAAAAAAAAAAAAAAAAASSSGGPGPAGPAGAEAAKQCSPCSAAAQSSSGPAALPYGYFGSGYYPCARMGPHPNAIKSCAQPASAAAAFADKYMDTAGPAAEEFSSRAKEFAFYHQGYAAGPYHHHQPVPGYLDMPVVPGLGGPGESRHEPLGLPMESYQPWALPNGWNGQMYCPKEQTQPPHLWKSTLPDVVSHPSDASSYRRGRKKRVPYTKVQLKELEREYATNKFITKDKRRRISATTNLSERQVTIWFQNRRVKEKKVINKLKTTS

[14] = inhibitors of hydroxyurea-induced Chk1 phosphorylation, primary screen, imaging, HeLa, phospho-Chk1 antibody, percent positive cells (AID 1186); conditions: hydroxyurea-induced phospho-Chk1 immunofluorescence imaging, higher = more signal
[15] = inhibitors of hydroxyurea-induced Chk1 phosphorylation, primary screen, imaging, HeLa, phospho-Chk1 nuclear intensity (AID 1187); conditions: hydroxyurea-induced phospho-Chk1 immunofluorescence imaging, higher = more signal

Compound	z-score [1]	z-score [2]	z-score [3]	composite z-score [4]	z-score [5]	z-score [6]	z-score [7]	z-score [8]	z-score [9]	composite z-score [10]	composite z-score [11]	composite z-score (XIP peptide (Xip251-270))	z-score [12]	z-score [13]	z-score [14]	z-score [15]
COC(=O)C(CC#Cc1ccc2c(c1)[C@]1(C(=O)N2)[C@H](c2ccc(O)cc2)N2[C@H](c3ccccc3)[C@H](c3ccccc3)OC(=O)[C@H]2[C@@H]1C(=O)N1CCN(c2ncccn2)CC1)C(=O)OC	-0.0862	0.238 (inactive)	-1.02 (inactive)	0.0817 (inactive)	0.847 (inactive)	0.849 (inactive)	0.551 (inactive)	0.769 (inactive)	-3.92	-0.0668	0.655 (inactive)	0.826	-2.26	-1.65 (inactive)	-0.231 (inactive)	-0.514 (inactive)
C=CC[C@]1(C(N)=O)N=C(c2ccc(OCCCO)cc2)O[C@H]1c1ccccc1	-0.095	-0.496 (inactive)	-0.0113 (inactive)	0.867 (inactive)	0.248 (inactive)	-0.412 (inactive)	0.247 (inactive)	-0.875 (inactive)	-0.52	-0.0749	0.672 (inactive)	0.787	-1.09	-6.17 (inactive)	0.344 (inactive)	0.327 (inactive)
Cc1ccc(/C=C/C=O)cc1	-0.466	-1.75 (inactive)	-0.509 (inactive)	-0.962 (inactive)	-0.64 (inactive)	0.213 (inactive)	0.562 (inactive)	0.386 (inactive)	0.812	-0.214	0.551 (inactive)	0.284	1.39	-1.15 (inactive)	0.503 (inactive)	0.713 (inactive)
COc1ccc([Si](C)(C)[C@@H]2[C@@H](CC(=O)N3CCC[C@H]3CO)O[C@]3(C(=O)N(Cc4cccc(I)c4)c4ccccc43)[C@H]2C)cc1	-2.43	-0.91 (inactive)	-3.49 (inactive)	0.447 (inactive)	0.483 (inactive)	1.07 (inactive)	-1 (inactive)	-1.05 (inactive)	-4.92	0.189	0.302 (inactive)	0.572	-2.28	-3.72 (inactive)	-0.198 (inactive)	-0.353 (inactive)
C[N+](C)(C)CCCC[C@@H]1NC(=O)[C@@H]2C[C@H](C(=O)NCCCCCCNC(=O)CS)[C@H](c3ccc(O)cc3)N2C1=O	-0.206	1.4 (inactive)	-0.387 (inactive)	-0.206 (inactive)	-0.282 (inactive)	0.144 (inactive)	-0.253 (inactive)	-0.135 (inactive)	-0.437	-0.0911	0.307 (inactive)	0.496	0.504	-1.32 (inactive)	0.146 (inactive)	0.32 (inactive)
C=CCNC(=O)[C@H]1[C@@H]2C(=O)O[C@@H](c3ccccc3)[C@@H](c3ccccc3)N2[C@@H](c2ccc(O)cc2)[C@]12C(=O)Nc1ccc(C#CCCO)cc12	1.13	0.189 (inactive)	1.16 (inactive)	0.0992 (inactive)	-0.42 (inactive)	0.957 (inactive)	0.516 (inactive)	0.567 (inactive)	1.08	-0.198	-0.0879 (inactive)	-0.227	0.093	-4.04 (inactive)	-0.266 (inactive)	-0.136 (inactive)
COC(=O)[C@@]1(Cc2ccc(OC)cc2)[C@H]2c3cc(C(=O)N4CCCC4)n(CCc4ccc(O)c(O)c4)c3C[C@H]2CN1C(=O)c1ccccc1	-1.37	1.04 (inactive)	-1.79 (inactive)	-0.487 (inactive)	2.16 (inactive)	0.397 (inactive)	-0.215 (inactive)	-0.163 (inactive)	-1.33	0.0517	1.75 (inactive)	0.83	-1.62	-6.01 (inactive)	0.264 (inactive)	0.379 (inactive)
COCC(=C=CC[C@H](O)c1cccc(OCCO)c1)C[C@H](O)c1cc(Cl)cc(Cl)c1O	1.13	-2.5 (inactive)	0.685 (inactive)	-0.492 (inactive)	0.625 (inactive)	0.337 (inactive)	0.679 (inactive)	0.477 (inactive)	0.159	-0.0669	0.378 (inactive)	0.825	-0.366	-4.71 (inactive)	0.144 (inactive)	0.532 (inactive)
COc1ccc([Si](C)(C)[C@@H]2[C@@H](CCn3cc(CCO)nn3)O[C@]3(C(=O)N(Cc4cccc(N5C(=O)c6cccc7cccc5c67)c4)c4ccccc43)[C@H]2C)cc1	-3.66	0.348 (inactive)	-6.83 (inactive)	0.0598 (inactive)	-0.459 (inactive)	1.69 (inactive)	-0.162 (inactive)	-0.831 (inactive)	-6.09	-0.0999	1.49 (inactive)	0.589	-2.81	-2.66 (inactive)	-0.953 (inactive)	-0.813 (inactive)
NC(=O)[C@@H]1[C@H]2C(=O)O[C@H](c3ccccc3)[C@H](c3ccccc3)N2[C@H](c2ccc(O)cc2)[C@@]12C(=O)Nc1ccc(C#CC3=CCCCC3)cc12	-0.712	0.761 (inactive)	-7.46 (inactive)	1.68 (inactive)	0.802 (inactive)	2.07 (inactive)	-0.488 (inactive)	-0.705 (inactive)	-6.39	-0.0696	0.799 (inactive)	0.619	-0.303	-0.487 (inactive)	0.0025 (inactive)	0.518 (inactive)
O=C1C2C=CC(C(O)COCc3ccccc3)N(Nc3ccc([N+](=O)[O-])cc3)C2C(=O)N1c1ccccc1 (centres undefined)	0.0505	0.858 (inactive)	0.391 (inactive)	-0.262 (inactive)	0.589 (inactive)	0.498 (inactive)	0.24 (inactive)	0.613 (inactive)	0.948	0.0604	-0.183 (inactive)	-0.006	-1.2	-3.13 (inactive)	0.0045 (inactive)	0.54 (inactive)
CN1C(=O)C2C=CC(C(O)c3c(F)cccc3Cl)N(NC(=O)OC(C)(C)C)C2C1=O (centres undefined)	-0.417	0.357 (inactive)	-0.414 (inactive)	0.17 (inactive)	0.791 (inactive)	0.0301 (inactive)	-0.775 (inactive)	-0.181 (inactive)	-0.301	0.0951	1.69 (inactive)	0.836	0.436	-1.51 (inactive)	0.0188 (inactive)	0.0545 (inactive)
CC(C)(C)OC(=O)CC[C@]1(C(N)=O)N=C(c2ccc(OCCCO)cc2)O[C@H]1c1ccccc1	-0.49	0.45 (inactive)	-0.689 (inactive)	-0.0959 (inactive)	0.55 (inactive)	0.663 (inactive)	-0.218 (inactive)	-0.585 (inactive)	-0.676	0.12	1.25 (inactive)	-0.612	0.404	-2.87 (inactive)	0.444 (inactive)	-0.0163 (inactive)
COc1ccc([Si](C)(C)[C@H]2[C@H](CC(=O)N3CCC[C@H]3CO)O[C@@]3(C(=O)N(Cc4cccc(N5CCOC5=O)c4)c4ccccc43)[C@@H]2C)cc1	0.22	-0.338 (inactive)	-0.133 (inactive)	-3.32 (inactive)	-0.249 (inactive)	0.177 (inactive)	0.181 (inactive)	-0.109 (inactive)	-0.699	-0.0839	0.991 (inactive)	0.672	-1.42	-4.71 (inactive)	0.835 (inactive)	0.936 (inactive)
[N-]=[N+]=NCc1ccccc1[C@H]1OC(c2ccc(OCCCO)cc2)=N[C@@]1(Cc1ccccc1)C(=O)N1CCCCC1	0.804	-1.95 (inactive)	-1.71 (inactive)	0.451 (inactive)	-0.441 (inactive)	-0.923 (inactive)	1.29 (inactive)	1.25 (inactive)	-0.941	-0.0622	-0.178 (inactive)	0.625	-2.4	-4.35 (inactive)	-0.959 (inactive)	-1.5 (inactive)
O=C1OCCC=C[C@H]2OC34C=CCN(c5ccc(Cl)cc5)C(=O)[C@H]3N(CCCO)C(=O)[C@@H]4C12 (some centres undefined)	-0.281	-0.757 (inactive)	0.357 (inactive)	-0.792 (inactive)	0.248 (inactive)	-0.163 (inactive)	0.881 (inactive)	0.415 (inactive)	-0.658	-0.0826	-0.869 (inactive)	-0.481	-1.83	-3.2 (inactive)	-0.511 (inactive)	-0.536 (inactive)
CN1C(=O)C2C=CC(C(O)c3ccccc3)N(N3CCCCC3)C2C1=O (centres undefined)	-0.894	0.429 (inactive)	-0.983 (inactive)	0.0669 (inactive)	0.462 (inactive)	-0.023 (inactive)	-1.32 (inactive)	-1.4 (inactive)	-1.56	0.263	0.344 (inactive)	0.797	-0.261	-5.01 (inactive)	0.246 (inactive)	-0.455 (inactive)
Cc1ccc(S[C@]2(C(=O)O)CC(=O)N(C(C)C)[C@@H]2c2ccc(CO)cc2)cc1	0.0469	-1.45 (inactive)	0.359 (inactive)	-0.896 (inactive)	1.02 (inactive)	-1.33 (inactive)	1.44 (inactive)	1.93 (inactive)	0.376	-0.0962	0.402 (inactive)	0.216	0.252	-0.292 (inactive)	-0.696 (inactive)	-0.558 (inactive)
COCCCNC(=O)[C@@H]1c2ccccc2C(=O)N(Cc2ccccc2OC)[C@H]1c1ccc(CO)cc1	1.13	-0.993 (inactive)	1.71 (inactive)	0.253 (inactive)	1.23 (inactive)	-0.839 (inactive)	0.342 (inactive)	0.261 (inactive)	1.14	0.0472	0.694 (inactive)	-0.0218	-1.99	-2.85 (inactive)	-0.481 (inactive)	-0.576 (inactive)
